We go through 93 molecules from PubChem BioAssay AID485346 (Sanford-Burnham Center for Chemical Genomics, 2010).

Among all 330,000 compounds or so, about 10,000 (3%) were called active.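 Rule for the calls: active = inhibition of at least 50% at 8 µM in the primary screen; inactive = the rest.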 Only a selection was taken, and actives are over-represented in it overall.

The target in the test is Protein Mdm4 (Homo sapiens) + E3 ubiquitin-protein ligase Mdm2 (Homo sapiens) (UniProt O15151+Q00987). Put plainly: inhibitors of human Mdm2-MdmX association, primary screen, cell-based, luminescence, split luciferase, SaOS-2, uHTS (AID 485346). The conditions noted are these: SaOS-2 split-luciferase Mdm2/MdmX complementation, at 8 µM, hits give high values.
Sequence of Protein Mdm4 (Homo sapiens) + E3 ubiquitin-protein ligase Mdm2 (Homo sapiens) (O15151 whole entry, looked up): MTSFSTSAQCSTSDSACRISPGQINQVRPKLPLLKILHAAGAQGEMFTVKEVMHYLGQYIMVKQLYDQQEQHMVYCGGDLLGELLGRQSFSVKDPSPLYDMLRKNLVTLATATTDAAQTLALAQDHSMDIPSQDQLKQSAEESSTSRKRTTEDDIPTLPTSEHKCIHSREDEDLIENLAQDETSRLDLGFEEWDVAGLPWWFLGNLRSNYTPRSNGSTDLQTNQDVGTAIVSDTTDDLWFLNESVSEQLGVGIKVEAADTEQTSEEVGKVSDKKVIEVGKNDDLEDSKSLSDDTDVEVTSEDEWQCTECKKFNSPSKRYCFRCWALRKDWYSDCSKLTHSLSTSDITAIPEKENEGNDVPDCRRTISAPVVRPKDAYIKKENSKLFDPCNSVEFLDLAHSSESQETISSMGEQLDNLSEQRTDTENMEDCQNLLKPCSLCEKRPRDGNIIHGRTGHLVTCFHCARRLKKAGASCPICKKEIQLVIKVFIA
Sequence of Protein Mdm4 (Homo sapiens) + E3 ubiquitin-protein ligase Mdm2 (Homo sapiens) (Q00987 whole entry, looked up): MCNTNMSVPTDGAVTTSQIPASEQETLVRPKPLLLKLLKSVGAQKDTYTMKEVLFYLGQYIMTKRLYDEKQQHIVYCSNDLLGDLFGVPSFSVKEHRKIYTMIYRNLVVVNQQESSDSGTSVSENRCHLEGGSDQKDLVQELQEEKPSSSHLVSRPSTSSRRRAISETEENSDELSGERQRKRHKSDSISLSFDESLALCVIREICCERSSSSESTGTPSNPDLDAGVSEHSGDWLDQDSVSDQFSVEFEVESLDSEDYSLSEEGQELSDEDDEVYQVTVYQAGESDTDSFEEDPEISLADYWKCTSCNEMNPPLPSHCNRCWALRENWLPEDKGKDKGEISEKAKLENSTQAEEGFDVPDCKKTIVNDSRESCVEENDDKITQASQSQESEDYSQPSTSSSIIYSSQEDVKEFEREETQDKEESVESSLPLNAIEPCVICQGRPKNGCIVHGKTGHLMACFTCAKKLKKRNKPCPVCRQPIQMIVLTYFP
Take `OC(COc1ccc(Br)cc1)CN1CCCC1` (stereo not drawn): the inhibition is 2.28% (inactive).

Regarding `Cc1cc(C)c(NC(=O)C[N+](C)(C)CC(O)COc2cccc3ccccc23)c(C)c1` (stereo not drawn), the inhibition is 12.6% (inactive).

As for `CC(C)n1cnc2c(NCc3ccccc3)cc(N[C@@H](CO)Cc3ccccc3)cc21`, the inhibition was 93.5% (active).

On to `C=CCn1c(SCC(=O)NCCCO)nc2sc3c(c2c1=O)CCC3`, for which the inhibition is 0.393% (inactive).

Turning to `NS(=O)(=O)c1ccc(N=Nc2c(O)[nH]c3ccc(Br)cc23)cc1`, the inhibition is 53.6% (active).

For the molecule `NC(=O)C(Cc1ccccc1)NC(=O)C12CC3CC(CC(C3)C1)C2` (stereo not drawn), the inhibition was 2.27% (inactive).

On to `CCOC(=O)c1ccc(NC(=O)c2cccnc2)cc1`, for which the inhibition is -5.28% (inactive).

`O=C(Nc1nc(-c2ccco2)c(-c2ccco2)s1)c1ccco1`: the inhibition was 27% (inactive).

`COc1ccc(NC(=O)N(C)C[C@H]2Oc3ccc(NC(=O)C4CC4)cc3C(=O)N([C@H](C)CO)C[C@@H]2C)cc1`: the inhibition was -5.08% (inactive).

Take `COc1ccc(S(=O)(=O)N2CCN(c3cnccn3)CC2)cc1`: the inhibition was 13.5% (inactive).

Turning to `COC(=O)c1cc(NC(=O)c2nn(C)c(=O)c3ccccc23)cc(C(=O)OC)c1`, the inhibition is 51.2% (active).

In the case of `Nc1ccc(C(=O)Nc2ccccc2N)cc1`, the inhibition was 54.8% (active).

As for `Cc1csc2ncc(C(=O)N(Cc3ccccc3)c3ccccn3)c(=O)n12`, the inhibition is 0.705% (inactive).

As to `CC1(C)CC(N2CCN(C(c3ccccc3)c3ccccc3)CC2)=CC(=[N+]2CCCCC2)C1`, the inhibition was 90.1% (active).

Regarding `O=[N+]([O-])c1cccc2ncccc12`, the inhibition is 10.6% (inactive).

Regarding `Cc1ccc2[nH]c(=O)c(CN(CC3COCCO3)C(=O)Nc3ccccc3C)cc2c1` (stereo not drawn), the inhibition is 6.03% (inactive).

In the case of `O=C(NCC1(N2CCCCC2)CCCCC1)c1ccc(NS(=O)(=O)c2ccc(F)cc2)cc1`, the inhibition is 8.39% (inactive).

In the case of `CCOC(=O)c1ccccc1NC(=O)CSc1nc2ccccc2c(=O)[nH]1`, the inhibition was 10.1% (inactive).

On to `O=[N+]([O-])c1c(NCCO)cc(Sc2nc3ccccc3s2)c2nonc12`, for which the inhibition was 50.1% (active).

On to `CCOC(=O)C1CCN(C(=O)c2ccccc2N(C)S(=O)(=O)c2ccccc2)CC1`, for which the inhibition was -12.4% (inactive).

For the molecule `O=C(Cc1ccc(Cl)c(Cl)c1)Nc1ccc(SC(F)F)cc1`, the inhibition was 72.9% (active).

`Brc1c(CSc2nncc3ccccc23)nc2ccccn12`: the inhibition was 21.7% (inactive).

Turning to `c1ccc(-c2cnc(CN3CCN(c4ccccc4)CC3)o2)cc1`, the inhibition is -0.44% (inactive).

For the molecule `CCCCn1c(-c2cccc(C)c2)nc2cc3[nH]c(=O)c(C(C)C)nc3cc21`, the inhibition is 55.1% (active).

As for `COC(=O)C(C(=O)Nc1cccc(C)n1)C1CCCCCC1` (stereo not drawn), the inhibition was 10.4% (inactive).

Turning to `O=C(CCCN1C(=O)/C(=C\c2ccco2)SC1=S)Nc1cccc2ccccc12`, the inhibition was 86.5% (active).

For the molecule `COCn1c(C(O)c2ccccc2)cc2ccccc21` (stereo not drawn), the inhibition is -4.01% (inactive).

Consider `Cn1cc([N+](=O)[O-])c(C(=O)Nc2cnn(Cc3ccc(F)cc3)c2)n1`, for which the inhibition was 61.3% (active).

Regarding `CC(OC(=O)CCc1nc(=O)c2ccccc2n1C)C(=O)NCc1ccc2c(c1)OCO2` (stereo not drawn), the inhibition was -11.9% (inactive).

Consider `C/C(=N/OC(=O)c1ccc(Br)cc1)c1ccc(C)cc1`, for which the inhibition is 5.85% (inactive).

Turning to `COc1ccc(C)cc1NC(=O)c1cc(-c2ccccc2)nc2c1cnn2C(C)C`, the inhibition was 11.5% (inactive).

On to `CC(C)(Oc1ccc(Cl)cc1)C(=O)OCC(=O)NCCc1ccc(S(N)(=O)=O)cc1`, for which the inhibition is -3.95% (inactive).

Consider `CCOc1ccc(NC(=O)CN(C)C(=O)Cc2sc(C)nc2-c2ccc(F)cc2)cc1OCC`, for which the inhibition was 10.8% (inactive).

Turning to `O=C(Nc1cc2ccccc2oc1=O)C1CCCCC1`, the inhibition is -82.7% (inactive).

In the case of `Cc1occc1-c1nnc(SCC(=O)NC2(C#N)CCCC2)n1C`, the inhibition was 22.7% (inactive).

`Cc1ccc(CN2CCN(/N=C/c3cccnc3)CC2)c(C)c1`: the inhibition was -1.63% (inactive).

`CCC(=O)N(CCc1ccccc1)Cc1cc2cc(C)ccc2[nH]c1=O`: the inhibition was -5.57% (inactive).

For `C=C(C)C(=O)Nc1cccc(C2=NOC3(C2)C[C@H](C(N)=O)N(C(=O)C(c2ccccc2)c2ccccc2)C3)c1` (stereo partly drawn), the inhibition is 16.4% (inactive).

Take `CC(=O)Nc1ccc(S(=O)(=O)Nc2ccc(N3CCOCC3)c(F)c2)cc1`: the inhibition is -7.04% (inactive).

For `CCOC(=O)C1(CCOc2ccccc2)CCN(Cc2ccc(C#CCCO)cc2)CC1`, the inhibition is 27.4% (inactive).

Take `COc1ccc(Cl)cc1NC(=O)CN(C)C(=O)c1ccc2n[nH]nc2c1`: the inhibition is 10.7% (inactive).

Regarding `COc1cc(NS(=O)(=O)c2ccc(NC(=S)NC(=O)c3ccccc3)cc2)nc(OC)n1`, the inhibition was 13.4% (inactive).

`O=C(/C=C/c1ccc(Cl)cc1Cl)c1cccnc1`: the inhibition is 17.5% (inactive).

With `O=C(Nc1cc2c3c(c1)C1CCCC1CN3CC1CCCC21)c1ccc([N+](=O)[O-])cc1` (stereo not drawn), the inhibition was 14.3% (inactive).

On to `CCn1nc(C(=O)NNC(=O)C2CSC3(C)CCC(=O)N23)c2ccccc2c1=O` (stereo not drawn), for which the inhibition was 25.6% (inactive).

Regarding `CC(C)c1nccn1S(=O)(=O)c1cc([N+](=O)[O-])ccc1Cl`, the inhibition is 25.4% (inactive).

In the case of `CC(CNC(=O)c1ccc(N)cc1)NC(=O)c1ccc(N)cc1` (stereo not drawn), the inhibition was -17.5% (inactive).

Turning to `CC(=O)NCC(=O)NC1CCCc2c1cnn2-c1ccccc1F` (stereo not drawn), the inhibition is -11.2% (inactive).

Take `COc1ccc2cc(C3=CC(=O)C[C@H](c4ccc5c(c4)OCO5)C3)ccc2c1`: the inhibition is 3.41% (inactive).

With `Cc1cc2oc3ccc(NCCC4CCCN4C)cc3c(=O)c2cc1C` (stereo not drawn), the inhibition is 90% (active).

Turning to `CC(C)CC(NC(=O)C1CCCN1C(=O)[C@@H](C)NC(=O)OCc1ccccc1)C(=O)NCC(N)=O` (stereo partly drawn), the inhibition is -21.6% (inactive).

As to `O=C(N[C@H]1C/C=C\C(c2cccc(F)c2)N(Cc2ccccc2)C(=O)C1)OCC1c2ccccc2-c2ccccc21` (stereo partly drawn), the inhibition was 2.78% (inactive).

In the case of `Brc1ccc(C2CC(c3ccccc3)=Nc3ccccc3N2)cc1` (stereo not drawn), the inhibition was -130% (inactive).

Regarding `CNC[C@@H]1Oc2c(NS(C)(=O)=O)cccc2C(=O)N([C@@H](C)CO)C[C@H]1C`, the inhibition was -13.4% (inactive).

Take `NC(=O)C1CCN(C(=O)c2ccc(-c3ccccc3)cc2)CC1`: the inhibition was 13.3% (inactive).

`COc1ccc(CNC(=O)c2nnn(CC(=O)Nc3cc(C)cc(C)c3)c2N)cc1`: the inhibition is 48.3% (inactive).

On to `CCCCn1c(N)c(N(CCC(C)C)C(=O)COC(=O)c2ccc(CC)cc2)c(=O)[nH]c1=O`, for which the inhibition is 5.72% (inactive).

Consider `CCn1c(/C=C/c2ccc([N+](=O)[O-])o2)nc2ccccc2c1=O`, for which the inhibition was 46.9% (inactive).

Take `O=C(NNC1=C(C(=O)C(F)(F)F)CCC1)c1ccncc1`: the inhibition was 8.09% (inactive).

`Nc1ccc(C(=O)NCc2ccccc2)cc1`: the inhibition is 3.98% (inactive).

As to `CCN(CCCNC(=O)c1ccc2c(c1)NC(=O)CN2C)c1cccc(C)c1`, the inhibition is 82.6% (active).

With `CC(C)CCN1CCC(C)(NC(=O)c2ccccc2)C1=O` (stereo not drawn), the inhibition is -21.2% (inactive).

Turning to `COc1cc(C(=O)NCc2nnc(SCC(=O)Nc3nc4ccc(C)cc4s3)o2)cc(OC)c1OC`, the inhibition was 53.5% (active).

On to `COc1cc2[nH]c(=S)n(Cc3ccc(C)o3)c(=O)c2cc1OC`, for which the inhibition was 2.31% (inactive).

Consider `O=S1(=O)CCO[C@H]2Cc3ccccc3[C@H]2N1Cc1ccccc1`, for which the inhibition was -0.566% (inactive).

On to `CCN1CCN(CCNC(=O)c2ccc(/C=C3/Sc4ccccc4N(Cc4cccc(C)c4)C3=O)cc2)CC1`, for which the inhibition is 96.1% (active).

For `Cc1cc(C(=O)CSc2nc(N)cc(=O)[nH]2)c(C)n1Cc1ccco1`, the inhibition was 22.2% (inactive).

Take `O=C(Nc1ccc(N2CCN(C(=O)C3CC3)CC2)cc1)c1cccs1`: the inhibition was -10.3% (inactive).

Regarding `COc1ccc(C(=O)Nc2nc(-c3ccc(OC)cc3)c(-c3ccc([N+](=O)[O-])cc3)s2)cc1`, the inhibition is 13.4% (inactive).

`COc1ccc(CC(=O)Nc2ccc(C(=O)NC(C)(C)C)cc2)cc1`: the inhibition is -11.9% (inactive).

For `CCCCCCSc1ccc(-c2nc3ccc(Cl)cn3c2NCc2ccccc2)cc1`, the inhibition is -24.5% (inactive).

Regarding `CN(C)c1nc(Nc2ccc(Cl)c(Cl)c2)nc(N(C)C)n1`, the inhibition is -14.8% (inactive).

Consider `CCCCN1C(=O)/C(=C2/C=CC=CN2C)SC1=S`, for which the inhibition is -6.03% (inactive).

Take `COc1ccc(Nc2ncnc3ccc(Br)cc23)c(OC)c1`: the inhibition was 76.4% (active).

As to `CCN(CC)c1ccc(C(=O)c2cnc(/N=C/N(C)C)s2)cc1`, the inhibition is -23.2% (inactive).

For the molecule `CC[C@H]1CN2CCc3cc(OC)c(OC)cc3[C@@H]2C[C@@H]1C[C@H]1NCCc2cc(OC)c(OC)cc21`, the inhibition is 91.7% (active).

Regarding `CCC1CO/C(=C(\C(=C(Cl)Cl)N2CCOCC2)[N+](=O)[O-])N1` (stereo not drawn), the inhibition is 4.94% (inactive).

For `Cc1ccc(C2CC(=O)NC(SCC(=O)OCc3ccccc3)=C2C#N)o1` (stereo not drawn), the inhibition is 58.1% (active).

In the case of `CC(Nc1nc(N2CCCC2)nc2ccccc12)c1ccccc1` (stereo not drawn), the inhibition is 70.8% (active).

Consider `NC(=O)C1CCN(C(=O)c2ccc(F)c(S(=O)(=O)N3CCOCC3)c2)CC1`, for which the inhibition is -40.7% (inactive).

Consider `CCCCC1(C(=O)OCC)NC(c2ccc(O)cc2)C2C(=O)N(c3ccccc3)C(=O)C21` (stereo not drawn), for which the inhibition is 4.63% (inactive).

As for `Cc1ccc(C)c(NC(=O)CN(C)C(=O)c2ccc3ncsc3c2)c1`, the inhibition was 10.9% (inactive).

As to `CN(C)c1ccc(/C=C/C(=O)c2ccc(O)cc2)cc1[N+](=O)[O-]`, the inhibition is 11.6% (inactive).

Consider `COc1ccc(Br)cc1C(=O)NC(=S)Nc1cc(-c2nc3ccccc3[nH]2)ccc1C`, for which the inhibition is 81.4% (active).

Take `COC(=O)c1ccc(C)c(NC(=O)Cn2c(C)csc2=O)c1`: the inhibition was 26.8% (inactive).

Take `Cc1c(NS(=O)(=O)c2cc(C(=O)NCCc3ccc(F)cc3)cc(Cl)c2Cl)c(=O)n(-c2ccccc2)n1C`: the inhibition is 1.11% (inactive).

`Cn1nnnc1SCC(=O)Nc1sccc1C(N)=O`: the inhibition was 0.655% (inactive).

As to `Nc1nc(NC(=O)/C=C/c2ccc(F)cc2)nn1-c1ccccc1`, the inhibition is 36.3% (inactive).

In the case of `O=S(=O)(NCc1cccnc1)c1ccc(Br)s1`, the inhibition was 1% (inactive).

In the case of `O=C(OCCN1CCOCC1)C1(c2ccccc2)CCCCC1`, the inhibition is -8.86% (inactive).

As to `Cc1ccc(N(Cc2cc(=O)[nH]c3ccccc23)C(=O)CCl)cc1`, the inhibition is 100% (active).

For `CN(C)CCNC(=O)/C(=C/c1cccc([N+](=O)[O-])c1)NC(=O)c1ccccc1`, the inhibition was -8% (inactive).

Consider `COc1ccc(CCNC(=S)N2CCN(S(=O)(=O)c3ccc(F)cc3)CC2)cc1`, for which the inhibition was 27.9% (inactive).
